# Measurements taken from ChEMBL document CHEMBL3988442, “University of Dundee, Small-Polar-MMV Screening Library” (2021).
# The campaign covered roughly 69,000 compounds. About 950 (1.4%) showed an effect of 50% or more. The full list was thinned out, with strong results kept by preference.
# Test system: Mycobacterium tuberculosis
# Assay: Cornell M. t heat shock assay; note: in the data most compounds retested in dose-response had high values
# Format: functional, organism-based
# Design: dose or concentration left out as unconfirmed
row,Compound,Percent Effect [%]
1,Oc1ccccc1N1CCN(c2ncnc3sc4c(c23)CCNC4)CC1,-21.81
2,NC1(c2nc(-c3cccs3)cc(=O)[nH]2)CCCCC1,-38.51
3,Cc1nc(CN2CCOCC3(CCN(c4ncccn4)CC3)C2)cs1.O=C(O)C(F)(F)F,-11.45
4,CC(c1cccc(Cl)c1)N(C)CCS(=O)(=O)CCC(N)=O (stereo not given),31.14
5,c1csc(-c2nc(CNCCn3cccn3)cs2)c1,10.7
6,Cn1cc(N2CCC3(CCN(Cc4nccs4)C3)C2=O)cn1.O=C(O)C(F)(F)F (stereo not given),-0.6336
7,O=C(O)C(F)(F)F.O=C(O)C(F)(F)F.c1ccc(N2CCC3(COCCN(Cc4cccs4)C3)C2)nc1 (stereo not given),0.5206
8,O=C(O)CC(O)(CC(=O)O)C(=O)O.O[C@@]1(c2ccccn2)CC[C@H]2CN(Cc3cccc(Cl)c3Cl)C[C@H]21,14.33
9,Cl.Cl.O=C([C@@H]1CSCN1)N1CC2(CCNCC2)c2cc(Cl)ccc21,3.414
10,Cc1cc(C)n(CC2CCCN2Cc2ncc(C(C)(C)C)o2)n1 (stereo not given),52.86
11,CN(C)C(=O)CN1CCc2ncnc(N(C)C)c2CC1.O=C(O)C(F)(F)F,23.34
12,CCC(C)Oc1ccc(CNCCc2c[nH]cn2)cc1Cl (stereo not given),101.9
13,Cc1cccc(CN2C[C@H](OCc3csc(C)n3)[C@H]3COC[C@H]32)n1.O=C(O)C(F)(F)F.O=C(O)C(F)(F)F,-14.33
14,Cc1ccc(C(=O)N2CCN3C[C@H](Oc4cccnc4)C[C@H]3C2)cn1.O=C(O)C(F)(F)F.O=C(O)C(F)(F)F.O=C(O)C(F)(F)F,-27.6
15,CN(Cc1ccccc1OC(F)(F)F)C(=O)C1CCCN(C(N)=O)C1 (stereo not given),92.25
16,CN(C)c1nc2c(c(N(C)Cc3n[nH]c4c3CCCCC4)n1)CCNC2,76.86
17,CCN(CC)C(=O)Cn1c(-c2ccc(Cl)cc2)nc(C)c(CCO)c1=O,69.66
18,O=C(NCC1CC1)[C@H]1C[C@@H]2CCN(Cc3ccc4c(c3)OCO4)C[C@@H]2O1.O=C(O)C(F)(F)F,-28.42
19,CCOc1ccc2nc(CN3CCC(CN)C3)ccc2c1 (stereo not given),106.9
20,O=C(Nc1cccnc1)[C@@H]1COC[C@H]2CN(C3CCCC3)C[C@H]21.O=C(O)C(F)(F)F.O=C(O)C(F)(F)F,-37.6

row,Compound,Percent Effect [%]
1,O=C(O)C(F)(F)F.O=c1ccc2c([nH]1)CCC(NCc1ccc(F)cc1)C2 (stereo not given),-5.527
2,CC(c1cc(F)ccc1F)N(C)CCS(=O)(=O)CCC(N)=O (stereo not given),49.2
3,COC(=O)CCC(=O)N1CCCC2(CCCN2Cc2cccc(F)c2)C1.O=C(O)C(F)(F)F (stereo not given),3.912
4,Cc1ccc2c(c1)OCCCC2NC1CCN(C)CC1 (stereo not given),11.02
5,COCCCNC(=O)Nc1ncc(-c2cccc(OC)c2)n1CCOC,-7.26
6,CC(C)(C)c1cc(CN2C[C@H]3CC[C@@H]2CN(Cc2cscn2)C3)n[nH]1,92.4
7,O=C(O)C(F)(F)F.O=C(O)C(F)(F)F.O=C(O)C(F)(F)F.c1ccc(CN2CCC3(CC2)CCN(Cc2cccs2)C3)nc1,-44.21
8,O=C(c1ccco1)N1CCc2ncnc(NCc3ccccn3)c2CC1,44.89
9,Cc1nnc2n1CCN(Cc1csc(-c3ccsc3)n1)C2,-0.9289
10,Cc1ccccc1C1CCN(CCn2cc(-c3nccn3C)nn2)C1 (stereo not given),32.84
11,O=C(O)C(F)(F)F.O=C(c1c[nH]cn1)N1CCC(F)(F)C2(CCN(c3cccc(F)c3)C2)C1 (stereo not given),53.67
12,O=C(O)C(F)(F)F.c1cnc(NC2COC3(CCN(Cc4cc[nH]n4)CC3)C2)nc1 (stereo not given),-22.6
13,O=C(O)C(F)(F)F.O=C(c1ccoc1)N1CC[C@@H](N2CCOCC2)[C@@H]1Cc1ccccc1,-25.18
14,Cc1cc(Nc2nc(C)cs2)nc(C2CCCCN2CCO)n1 (stereo not given),103.2
15,COc1ccc(-c2n[nH]cc2CNC2CCN(C3CC3)CC2)cc1.Cl,-33.63
16,Cc1cccc(N2CC[C@@H]3CN(C(=O)c4ccco4)CCO[C@@H]3C2)n1.O=C(O)C(F)(F)F,6.087
17,CCCc1cc(NCCN2CCNC2=O)n2nccc2n1,-6.778
18,CC1(c2ccccc2)CCCN(Cc2cncn2C2CCCC2)C1 (stereo not given),105.4
19,COCC(=O)NCc1cc(=O)n2c(n1)CN(CC1CCOC1)CCC2.O=C(O)C(F)(F)F (stereo not given),-14.54
20,CC(=O)N1[C@H](CN(C)C)C[C@@H]2CN(C(=O)c3cncc(C)c3)CC[C@@H]21.O=C(O)C(F)(F)F.O=C(O)C(F)(F)F,-6.193

row,Compound,Percent Effect [%]
1,Cn1cc(C(=O)N2CC[C@@H]3[C@@H]2CCN3Cc2cccnc2)cn1.O=C(O)C(F)(F)F.O=C(O)C(F)(F)F,-1.797
2,O=C(NCCc1c[nH]c2ccc(F)cc12)C1(n2cnnn2)CCCCC1,102.2
3,COc1cccc(Nc2nc(C3CCNCC3)c3ccccn23)c1.Cl,10.85
4,Cc1cc(Nc2cnccn2)cc(C2CCCN2)n1 (stereo not given),-16.58
5,CCc1oc(C(=O)N2CC[C@H]3CC[C@@H](C2)N3)cc1CN(CC)CC,-18.46
6,Cc1c[nH]nc1C1CCCN1Cc1ncc[nH]1.O=CO (stereo not given),-1.504
7,Cc1ccc(CN2C[C@@H]3C[C@H](C(=O)NCC4CC4)N(C)[C@@H]3C2)o1.O=C(O)C(F)(F)F.O=C(O)C(F)(F)F,-27.97
8,O=CO.c1cc2nccc(CC3CCCN(Cc4c[nH]cn4)CC3)c2cn1 (stereo not given),-8.502
9,Cc1nc(C)n(CC2CCCN2CC(=O)Nc2cc(C(C)C)no2)n1 (stereo not given),-40.94
10,O=C(CC1CN(Cc2ccccc2)CCO1)NCCN1CCOCC1 (stereo not given),-41.8
11,CN(Cc1cccc2cccnc12)C1CCS(=O)(=O)C1.O=C(O)CC(O)(CC(=O)O)C(=O)O (stereo not given),-10.77
12,CCc1nc(-c2ccnc(N3CCNCC3)n2)no1.Cl.Cl,-8.056
13,O=C(C1CC(F)(F)C1)N1C[C@@H]2CN(CC3CCCC3)CCO[C@@H]2C1.O=C(O)C(F)(F)F,-23.11
14,O=C(CCC1CCCC1)N1CCC(c2cc3ncccc3c(O)n2)CC1,59.08
15,CCN1CCc2c(sc3c2C(=O)NC(/C=C\c2ccccc2)N3)C1 (stereo not given),-24.35
16,COc1cc(N2C[C@@H]3CC[C@H](C2)N(CC2CCC2)C3=O)ncn1,-13.86
17,Cc1nc(CN2C(=O)C[C@@H]3[C@@H]2CCN3CC2CCOCC2)cs1.O=C(O)C(F)(F)F,-14.82
18,O=C(O)C(F)(F)F.O=C(O)C(F)(F)F.O=C(O)CN1CCC(F)(F)C2(CCN(c3ccccn3)C2)C1 (stereo not given),-7.749
19,CCC1(CC)Cc2ccccc2-c2nc(NCCCO)[nH]c(=O)c21,0.6588
20,Cl.O=c1c2sccc2nc2n1CCN(Cc1ccccc1C(F)(F)F)CC2,24
